We go through 52 compounds from PubChem BioAssay AID584 (National Center for Advancing Translational Sciences (NCATS), 2007).

The structures appear in SMILES notation. About 65 (0.09%) of roughly 71,000 compounds were called active. For the sample, actives were picked, then their nearest neighbours and some compounds at random. Values without a mark were called inactive. Calls come from the whole dose curve; as a rule, active = well fitted curve in the direction sought with a large enough effect; inconclusive = small, poorly fitted or top-dose-only effect; inactive = flat fitted curve, though single readings scatter.
% is set by controls: 0 for no effect and ±100 for the full control effect; potency is the fitted concentration of half-maximal effect.

Sequence of Beta-lactamase (Escherichia coli (strain K12)) (P00811 whole entry, looked up): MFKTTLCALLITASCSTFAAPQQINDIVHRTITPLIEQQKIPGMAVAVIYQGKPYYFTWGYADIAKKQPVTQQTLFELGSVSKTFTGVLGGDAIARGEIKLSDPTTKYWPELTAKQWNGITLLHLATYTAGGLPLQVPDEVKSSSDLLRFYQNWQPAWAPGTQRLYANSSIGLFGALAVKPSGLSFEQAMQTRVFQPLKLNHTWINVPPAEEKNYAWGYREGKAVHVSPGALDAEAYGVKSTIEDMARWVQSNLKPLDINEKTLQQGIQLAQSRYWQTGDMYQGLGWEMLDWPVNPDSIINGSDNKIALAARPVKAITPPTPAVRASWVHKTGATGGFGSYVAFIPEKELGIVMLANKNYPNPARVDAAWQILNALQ

The assay addresses Beta-lactamase (Escherichia coli (strain K12)) (UniProt P00811). Kind of assay: Promiscuous and Specific Inhibitors of AmpC Beta-Lactamase (assay with detergent). Particulars: purified AmpC, nitrocefin hydrolysis with detergent; series mostly up to 28.7 µM; activity change, negative = inhibition: at the top concentration. The protocol: NIH Molecular Libraries Screening Centers Network [MLSCN]
NIH Chemical Genomics Center [NCGC]
PI Name: Shoichet, Brian K.
This aggregation profiling approach exploits the sensitivity of aggregate formation to detergent. Inhibition of b-lactamase is measured in the presence and absence of 0.01% Triton X-100. This particular assay had the prescence of 0.01% Triton X-100. See Pubchem assay "Promiscuous and Specific Inhibitors of AmpC Beta-Lactamase (assay without detergent)" for related screen. Compounds that inhibit only in the absence of detergent are considered likely promiscuous aggregators.
A screen of 1,030 compounds was performed in Brian Shoichet's lab in 96-well format. AmpC activity was measured by following the absorbance at 480 nm. Nitrocefin is a chromogenic substrate: while nitrocefin is yellow (lmax 390 nm), the product of its hydrolysis is red (lmax 486 nm, 17,000 M-1). AmpC beta lactamase was provided by Brian Shoichet and Brian Feng, UCSF.
NCGC Assay Protocol Summary:
20 mM phosphate buffer, pH 7.0
Triton X-100: No Detergent screen: 0.0001%, Detergent screen: 0.01%.
Buffer in columns 3 and 4 as negative control (no enzyme).
5.3 nM AmpC in columns 1, 2, 5-48. Titration of UCSF compound 9 control (from 10 mM, then 1:2) pin-transferred to column 2. Column 1 is neutral (100% activity).
Six uL of reagents were dispensed to 1536-well Greiner black clear bottom plates. Compounds and controls (23 nL) were transferred via Kalypsys PinTool. The plates were incubated for 15 min at room temperature, and then 2 uL of 800 uM solution of nitrocefin was added to start the reaction. The plates were immediately transferred to and read every 20 seconds for 4 min on ViewLux (Perkin-Elmer) High-throughput CCD imager using 480 nm absorbance protocol. During dispense, reagent bottles were kept submerged into 4 deg C water bath.
Keywords: NIH Roadmap, MLSCN, MLI, MLSMR, qHTS, NCGC, AmpC Beta-Lactamase, Aggregation
With `O=C(Oc1cccnc1)c1cc2ccccc2oc1=O`, the Potency is 10 µM (active).

Consider `Cn1nc(-c2ccc(Cl)cc2)c2cc(C(=O)NCc3ccco3)sc21`, for which the “activity change, negative = inhibition” value was 12.3%.

As for `Cc1ccc(Cn2nnc3c(=O)n(CC(=O)N4CCCCC4)cnc32)cc1`, the “activity change, negative = inhibition” value is -3.82%.

Consider `CC(=NCc1ccco1)C1=C(O)c2ccccc2C1=O`, for which the “activity change, negative = inhibition” value is 4.06%.

`CCCNC(=O)C1CC(=O)N(c2ccc(OCC(=O)Nc3cccc(C)c3C)cc2)C1` (configuration not stated): the “activity change, negative = inhibition” value was 10.2%.

`CS(=O)(=O)NCc1ccc(C(=O)NCc2ccccc2)cc1`: the “activity change, negative = inhibition” value was -4.11%.

For the compound `CCNC(=O)N1CCNC(=O)C1CC(=O)Nc1ccc(C(=O)OCC)cc1` (configuration not stated), the “activity change, negative = inhibition” value was -4.34%.

Consider `CSCCC(NC(N)=O)C(=O)N(C)CC(=O)Nc1ccc(C)cc1` (configuration not stated), for which the “activity change, negative = inhibition” value is 0.529%.

As for `COc1ccc2[nH]c(=O)c(CN(Cc3nnnn3CCc3ccccc3)CC3CCCO3)cc2c1` (configuration not stated), the “activity change, negative = inhibition” value was 23.3%.

With `CC(C)(O)[C@H]1[C@H]2OC(=O)[C@@H]1[C@]1(O)C[C@H]3O[C@]34C(=O)O[C@H]2[C@]14C`, the “activity change, negative = inhibition” value is 7.4%.

Turning to `COc1ccc(OC)c(C2N(c3ccccn3)C(=O)C3CCCN32)c1` (configuration not stated), the “activity change, negative = inhibition” value was -2.28%.

As for `O=C(Nc1ccccc1)N(Cc1cccnc1)Cc1ccco1`, the “activity change, negative = inhibition” value was -3.39%.

As for `O=C(Nc1ccc(NC(=O)c2cccs2)cn1)c1ccco1`, the “activity change, negative = inhibition” value is 2.68%.

Consider `COCCCNC(=O)c1ccc(CNS(=O)(=O)c2ccc(NC(C)=O)cc2)cc1`, for which the “activity change, negative = inhibition” value is 0.576%.

As to `Cc1ccc2cc3cc(C(=O)N4CCCCCC4)oc3nc2c1`, the “activity change, negative = inhibition” value is -1.31%.

On to `COc1ccccc1OCCOc1ccc(/C=N/n2cnnc2)cc1`, for which the “activity change, negative = inhibition” value is 7.14%.

Regarding `CCCCc1nc2ccccc2c(NC(=O)CN2CCN(C)CC2)c1CCC`, the “activity change, negative = inhibition” value was -6.24%.

`c1ccc(Nc2n[nH]nc2-c2ccccc2)cc1`: the “activity change, negative = inhibition” value was -5.69%.

As for `O=c1[nH]c(=O)n([C@H]2C[C@H](O)[C@H](CO)O2)cc1Br`, the “activity change, negative = inhibition” value was -1.6%.

With `O=S(=O)(c1ccc(OCC(O)CN2CCN(c3ccccc3Cl)CC2)cc1)N1CCOCC1` (configuration not stated), the “activity change, negative = inhibition” value is 2.31%.

With `COC(=O)c1sc(=S)n(-c2ccccc2)c1N`, the “activity change, negative = inhibition” value is -0.579%.

For the compound `O=C(O)Cc1ccc(-c2ccccc2)cc1`, the activity change, negative = inhibition was 1% [at 12.8 µM].

With `CCn1c(-c2cc(OC)ccc2OC)csc1=Nc1c(C)n(C)n(-c2ccccc2)c1=O`, the “activity change, negative = inhibition” value is -1.83%.

For the compound `N#Cc1ccccc1-c1ccc2ncnc(NCc3cccnc3)c2c1`, the “activity change, negative = inhibition” value was 0.3%.

As for `COC(=O)c1ccccc1NC(=O)CSc1ccccn1`, the “activity change, negative = inhibition” value is 0.234%.

In the case of `CC(=O)Oc1ccc(C(=O)Nc2nccs2)cc1`, the “activity change, negative = inhibition” value was 9.77%.

Regarding `Clc1ccc(Nc2nc(-c3cccs3)cs2)nc1`, the “activity change, negative = inhibition” value is -2.26%.

As to `COC(=O)c1oc2ccc(Br)cc2c1NC(C)=O`, the “activity change, negative = inhibition” value was 9.99%.

Regarding `CCOC(=O)c1ccc(N2C(=O)CC(N3CC(C)OC(C)C3)C2=O)cc1` (configuration not stated), the “activity change, negative = inhibition” value is -3.59%.

Take `C=C(C)COc1ccc(-c2n[nH]c(C)c2-c2ccccc2OC)c(O)c1`: the “activity change, negative = inhibition” value was 3.39%.

As to `COc1ccc(-c2nc3cnc(N(C)C)nc3n(Cc3cccs3)c2=O)cc1`, the “activity change, negative = inhibition” value was -2.8%.

In the case of `COc1cc(Br)cc(/C=N/c2ncn[nH]2)c1O`, the “activity change, negative = inhibition” value was -0.505%.

Turning to `CCOC(=O)c1cccc(NC(=O)CN(c2ccc(C)cc2)S(=O)(=O)c2c(C)noc2C)c1`, the “activity change, negative = inhibition” value was -3.74%.

With `C=CCNC(=O)c1ccc(C)c(Br)c1`, the “activity change, negative = inhibition” value was -2.92%.

As for `COc1ccc(CCNc2ncnc3nc[nH]c23)cc1OC`, the “activity change, negative = inhibition” value was 5.99%.

As for `COc1ccc2oc(=O)c(C(=O)O)cc2c1`, the “activity change, negative = inhibition” value was -3.06%.

Take `CCn1c(NCCc2ccc(OC)c(OC)c2)nc2c1c(=O)n(C)c(=O)n2C`: the “activity change, negative = inhibition” value is -1.87%.

For the compound `CCn1c(CSc2ncccn2)nnc1SCC(=O)N1c2ccccc2CC1C` (configuration not stated), the “activity change, negative = inhibition” value was 0.00583%.

For `NCCNCC1CCNCC1`, the activity change, negative = inhibition is -0.8% [at 5.75 µM].

As for `CC(C)CC(=O)N=C1SC2CS(=O)(=O)CC2N1CCc1ccccc1` (configuration not stated), the “activity change, negative = inhibition” value is 2.35%.

For the compound `COC(=O)[C@@]1(Cc2ccccc2)[C@H]2c3cc(C(=O)N4CCCC4)n(Cc4ccc(C)o4)c3C[C@H]2CN1C(=O)c1ccccc1`, the “activity change, negative = inhibition” value was -3.5%.

For `O=C(C1CCC(C(=O)N2CCCC2)CC1)N1CCCC1` (configuration not stated), the “activity change, negative = inhibition” value is -2.96%.

In the case of `Cc1ccc2c(CSc3nncs3)cc(=O)oc2c1`, the “activity change, negative = inhibition” value is 13.6%.

Consider `CCOC(=O)C(C(=O)OCC)C(C#N)c1ccccc1` (configuration not stated), for which the “activity change, negative = inhibition” value was 14.3%.

Turning to `CC(C)CCNC(=O)CN(C(=O)Cn1nnc(-c2ccc(F)cc2)n1)C1CCCC1`, the “activity change, negative = inhibition” value was 15.1%.

Regarding `COC(=O)CNS(=O)(=O)c1ccc(Cc2ccc(S(=O)(=O)NCC(=O)OC)cc2)cc1`, the “activity change, negative = inhibition” value was 11.4%.

For `Cc1ccc(F)cc1NC(=O)c1ccc2c(c1)OCO2`, the “activity change, negative = inhibition” value is -1.21%.

As for `O=C(NCc1ccccn1)c1cc2ccccc2oc1=O`, the “activity change, negative = inhibition” value is -3.08%.

On to `CC(C)c1ccc(NS(=O)(=O)c2cn(C)c(=O)n(C)c2=O)cc1`, for which the “activity change, negative = inhibition” value was 9.52%.

In the case of `Cc1cc(C(=O)O)ccc1[N+](=O)[O-]`, the “activity change, negative = inhibition” value is 8.6%.

`COc1ccc(C)cc1NC(=O)CSc1nc(SC)ns1`: the “activity change, negative = inhibition” value is -4.47%.

Regarding `COC(=O)c1ccc(S(=O)(=O)c2ccc(C(=O)OC)s2)s1`, the “activity change, negative = inhibition” value was -1.11%.
